Source: PubChem BioAssay
JMJD2A Tudor inh – inhibitors of human JMJD2A Tudor domain | O75164 | AlphaScreen JMJD2A-Tudor / H3K4me3 peptide binding | Potency, µM (series often up to 114 µM), without a hit: top-dose activity change, negative = inhibition, hits mostly inhibitors | 390,000 tested, 4.4% active | AID 504339; further: on the % scale 0 is the no-effect control and ±100 the full control effect; nearly all actives have a fitted effect of over 50% in size
Target sequence (O75164 whole entry, looked up, the tested form may be a part): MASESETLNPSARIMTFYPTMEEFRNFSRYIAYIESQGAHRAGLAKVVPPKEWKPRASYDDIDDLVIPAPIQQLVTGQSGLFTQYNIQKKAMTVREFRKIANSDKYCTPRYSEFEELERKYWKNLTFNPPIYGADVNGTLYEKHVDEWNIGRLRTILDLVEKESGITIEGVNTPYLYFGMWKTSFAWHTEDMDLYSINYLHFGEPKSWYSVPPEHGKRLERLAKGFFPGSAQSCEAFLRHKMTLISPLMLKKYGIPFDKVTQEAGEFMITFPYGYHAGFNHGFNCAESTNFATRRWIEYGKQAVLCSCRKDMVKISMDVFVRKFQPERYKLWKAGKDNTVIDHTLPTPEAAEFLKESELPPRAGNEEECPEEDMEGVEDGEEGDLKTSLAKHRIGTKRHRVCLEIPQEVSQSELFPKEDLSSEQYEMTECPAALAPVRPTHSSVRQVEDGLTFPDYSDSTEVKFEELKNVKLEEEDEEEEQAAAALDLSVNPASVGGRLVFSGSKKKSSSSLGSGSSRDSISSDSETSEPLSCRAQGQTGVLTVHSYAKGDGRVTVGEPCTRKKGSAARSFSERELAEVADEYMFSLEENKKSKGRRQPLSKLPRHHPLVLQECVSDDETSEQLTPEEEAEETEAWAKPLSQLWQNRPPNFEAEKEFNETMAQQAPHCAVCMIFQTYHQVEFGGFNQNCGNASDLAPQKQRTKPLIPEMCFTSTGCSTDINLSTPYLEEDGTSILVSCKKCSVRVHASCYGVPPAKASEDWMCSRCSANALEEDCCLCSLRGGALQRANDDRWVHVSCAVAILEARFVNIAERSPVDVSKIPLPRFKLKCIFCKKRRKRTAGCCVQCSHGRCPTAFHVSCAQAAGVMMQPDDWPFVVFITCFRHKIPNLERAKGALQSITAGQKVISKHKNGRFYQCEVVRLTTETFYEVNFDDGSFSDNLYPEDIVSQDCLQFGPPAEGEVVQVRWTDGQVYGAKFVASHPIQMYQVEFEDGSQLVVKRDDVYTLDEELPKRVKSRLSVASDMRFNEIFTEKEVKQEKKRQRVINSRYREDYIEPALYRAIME
GLS inhibitor – inhibitors of human glutaminase (GLS). O94925. GLS enzymatic activity, qHTS titration. Potency, µM (top dose mostly 45.5 µM), without a hit: at the top dose activity change, negative = inhibition, actives largely listed as inhibitors. 410,000 tested, 0.21% active; further: on the % scale 0 is the no-effect control and ±100 the full control effect
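Two-point fluorescence kinetic (t0, 30 min RT) for hKGA; glutamate detected via glutamate oxidase–HRP–Amplex Red. Substrate: 1 mM L-glutamine solution; buffer 45 mM KH2PO4, pH 8.2.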
G9a block – G9a (human) methyltransferase inhibition; G9a H3K9 monomethylation, AlphaScreen, 2 h; Potency, µM (highest dose often 102 µM), without a hit: at the highest dose activity, negative = inhibition, most hits filed as inhibitors; 350,000 tested, 8.8% active; further: on the % scale 0 is the no-effect control and ±100 the full control effect; nearly all actives have a fitted effect of over 75% in size
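G9a (20 nM) was preincubated 15 min with compound, then reacted 2 h at room temperature with 500 nM biotin-H3K9 peptide and 20 µM SAM. Monomethyl-H3K9 detected by AlphaScreen using anti-H3K9me1 antibody.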
BAZ2B inh – BAZ2B (human) inhibition; AID 504333; Potency, µM (titrated, usually from 114 µM), inactives show at the highest dose activity change, negative = inhibition, usual class: inhibitors; 360,000 tested, 4.4% active; AlphaScreen BAZ2B-H3K14Ac peptide displacement; further: on the % scale 0 is the no-effect control and ±100 the full control effect; nearly all actives have a fitted effect of over 60% in size
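AlphaScreen luminescence quantifies BAZ2B engagement of H3K14Ac peptide; the protein and biotinylated peptide are both at 50 nM final, buffer PBS pH 7.4 with 0.01% Tween-20, all steps at room temperature.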
L3MBTL1 inh – inhibitors of human L3MBTL1. AlphaScreen L3MBTL1–H3K9me1 peptide binding. Q9Y468. 230,000 tested, 0.66% active. Potency, µM (doses to about 57.1 µM), inactives show at the top dose activity, negative = inhibition, hits mostly inhibitors; further: on the % scale 0 is the no-effect control and ±100 the full control effect; nearly all actives have a fitted effect of over 60% in size
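AlphaScreen proximity signal between nickel-chelate acceptor and streptavidin donor beads (final 10 ug/mL) reports binding of 50 nM L3MBTL1 to 75 nM biotin-H3 K9me1 peptide; complex incubated with compounds 30 min at room temperature; cefsulodin titration as control.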
HP1b binding inh – blocks HP1-beta chromodomain binding to methylated histone tails; P83916; AlphaScreen HP1-beta / biotin-H3K9me3 peptide binding; Potency, µM (series often up to 114 µM), inactives show at the highest dose activity change, negative = inhibition, usual class: inhibitors; 390,000 tested, 0.56% active; AID 540317; further: nearly all actives have a fitted effect of over 70% in size
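Compound inhibition of the preformed complex between 50 nM HP1-beta and 50 nM biotinylated H3K9me3 peptide was read by AlphaScreen. Buffer was PBS pH 7.4 with 0.01% Tween-20. Incubations ran 30 min at room temperature, with 10 ug/mL donor/acceptor beads.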
An asterisk follows results filed as active; ? = inconclusive; · = not tested or not shown; [ ] = dose if it differs, or a comment. Only some compounds are listed: those with a hit (about 10% of all), similar ones and a draw of the others. The call rests on the fitted dose curve; in most records, active means well fitted curve in the direction sought with a large enough effect; inconclusive means small, poorly fitted or top-dose-only effect, or another doubt; inactive means no such curve, though single readings can be large; an effect the other way counts as inactive or inconclusive. Potency means the concentration at half of the fitted maximal effect.

SMILES	JMJD2A Tudor inh	GLS inhibitor	G9a block	BAZ2B inh	L3MBTL1 inh	HP1b binding inh
O=C(Nc1ccc2c(c1)OCO2)c1cc(-c2ccncc2)nc2ccccc12	?	5%	50µM*	?	·	?
Cc1ccc(C(=O)Nc2cc3cc(Cl)ccc3oc2=O)cc1	-19%	-11%	8%[59 µM]	5%	·	28%
COc1ccc(S(=O)(=O)N(Cc2nc(-c3cccc(C)c3)no2)C2CCCCC2)cc1	14%	8%	23%[59 µM]	0%	·	63%
Cc1c(NC(=O)c2cn3ccccc3n2)cccc1-n1cnnn1	20µM*	-18%	?	-11%	-1%	14%
O=[N+]([O-])c1cc(S(=O)(=O)Nc2ccccc2)ccc1Nc1ccccc1	22µM*	1%	·	·	·	?
CCN1CCN(C(=O)c2ccc3c(c2)N(Cc2c(F)cccc2Cl)C(=O)c2ccccc2S3)CC1	?	4%	-33%[59 µM]	·	·	-3%
CCc1ccc2occ(CC(=O)Nc3c(C(=O)c4ccc(F)cc4)oc4ccccc34)c2c1	-2%	12%	?	-2%	·	37%
CCN(CC)CCNC(=O)C1CCN(c2cc(C)nc3c(-c4ccc(Cl)cc4)c(C)nn23)CC1	-6%	9%	-25%[59 µM]	-3%	·	29%
O=Cc1cc([N+](=O)[O-])ccc1N1CCN(Cc2ccc3c(c2)OCO3)CC1	?	0%	45µM*	?	·	7%
COc1ccc(N2CCN(C(=O)COC(=O)CCS(=O)(=O)c3ccc(C)cc3)CC2)cc1	-10%	33%	40µM*	-17%	-5%	-10%
Cc1oc2c(c1C(=O)Nc1ccc(Cl)cc1F)C1=NCCN1C=N2	-24%	-1%	2%[59 µM]	-8%	·	80%
COc1ccc(-c2nc3ccccc3n3c(-c4cccc(C)c4)c4c(=O)n(C)c(=O)n(C)c4c23)cc1	-16%	-2%	0%[59 µM]	1%	·	14%
Cc1cc(=O)n2nc(N3CCC(C(=O)Nc4ccc(Br)c(C)c4)CC3)sc2n1	-4%	-10%	21%[59 µM]	1%	·	37%
COc1cc(/C=N/N=C2/SCC(=O)N2c2ccc(O)cc2)ccc1O	8.9µM*	?	-17%	-10%	·	-10%
Cc1ccc(-c2nc(SCC(=O)c3c(N)n(C)c(=O)n(C)c3=O)n[nH]2)cc1	-5%	1%	18%[12.7 µM]	0%	-6%	14%
CCCCn1c(SCC(=O)N2CCN(c3ccccc3)CC2)nc2ccsc2c1=O	-35%	-2%	40µM*	-31%	-19%	29%
COc1cc(NC(=O)c2nnn(CC(=O)Nc3cc(C)ccc3C)c2N)cc(OC)c1	5%	-4%	13%[59 µM]	8%[57.1 µM]	·	50%
Cc1ccc(C(=O)O)cc1NC(=S)NC(=O)c1ccc(-c2ccc(Cl)cc2)o1	0%[11.4 µM]	23%	35µM*	?	·	2%
COc1ccc(S(=O)(=O)/N=C2\C=C(Nc3ccc(O)cc3)C(=O)c3ccccc32)cc1	5.6µM*	8.9µM*	8.9µM*	8.9µM*	·	10µM*
Cc1cccc(NC(=O)c2sc3nc(-c4cc5ccc(O)cc5oc4=O)[nH]c(=O)c3c2C)c1	19%	-18%	5%[59 µM]	10%	·	46%
CC1=C/C(=C(/c2ccc(O)c(C)c2)c2ccccc2S(=O)(=O)O)C=CC1=O	-20%	26%	-15%[12.7 µM]	50µM*	?	?
O=C(Cc1ccc(Cl)cc1)N1CCN(c2ccc(F)cc2)CC1	-19%	29%	42%[0.501 µM]	-20%	·	83%
Cc1cc(=O)[nH]c(N/N=C/c2cccs2)n1	?	14%	-22%[59 µM]	2%	15%	28%
O=C(NCCc1ccccc1)/C(=C\c1ccc([N+](=O)[O-])cc1)NC(=O)c1ccco1	-15%	3%	40µM*	-24%	·	25%
S=C(NCCN1CCOCC1)Nc1ccc(Cl)cc1	-1%	0%	-1%[59 µM]	0%	-1%	28%
SMILES	JMJD2A Tudor inh	GLS inhibitor	G9a block	BAZ2B inh	L3MBTL1 inh	HP1b binding inh
COC(=O)c1nc2n(n1)C(c1cccc(Cl)c1)C(C(=O)Nc1ccccc1OC)=C(C)N2 (stereo not given)	0%	9%	-39%[59 µM]	?	·	41%
C=CCn1c(=O)c2c(nc3n2CCS3)n(C)c1=O	-6%	-2%	4%[59 µM]	-8%	12%	12%
O=C(NC(=S)NCc1ccc(F)cc1)c1ccccc1	-10%	8%	50µM*	-13%	-4%	8%
COc1ccccc1Nc1ncccc1[N+](=O)[O-]	45µM*	-1%	8.9µM*	32µM*	?	?
Cc1ccc(OCC(=O)NC2=NCCS2)cc1	-17%	11%	·	-6%	1%	?
CCOC(=O)CSC1=Nc2ccccc2C2=NC(CC(=O)NCc3ccc4c(c3)OCO4)C(=O)N12 (stereo not given)	-10%	?	?	-4%	9%	13%
CC(C)(C)OC(=O)CN1C(=O)S/C(=C\c2ccc(-c3cccc(C(=O)O)c3)o2)C1=O	·	·	56µM*	?	?	·
CCN(CC)CCN(C(=O)CCS(=O)(=O)c1ccccc1)c1nc2c(C)cc(C)cc2s1	-23%	6%	45µM*	-3%	·	15%
COc1cccc(C(=O)Nc2c3c(nn2-c2ccc(C)cc2C)CS(=O)(=O)C3)c1OC	?	1%	-23%[59 µM]	-4%	·	41%
Cn1c(=O)c(-c2ccc(F)cc2)nc2cnc(OCc3ccccc3)nc21	·	·	5%[0.501 µM]	·	·	·
CCc1ccc(C(=O)c2cn(CC(=O)Nc3cccc(OC)c3)c3cc4c(cc3c2=O)OCO4)cc1	-21%	-8%	-1%[59 µM]	-1%	·	36%
O=C(Nc1cc(Cl)cc(Cl)c1)c1ccc(F)c(S(=O)(=O)N2CCCCCC2)c1	-13%	6%	2%[59 µM]	-2%	·	52%
N#Cc1c(SCc2ccccc2)sc(C(=O)c2ccccc2)c1N	-4%	0%	11µM*	-1%	·	32%
Cc1cc2cc(CN(CCN(C)C)C(=S)NCc3ccco3)c(=O)[nH]c2cc1C	?	-6%	13%[12.7 µM]	71µM*	-23%	-23%
Clc1ccc(OCCOCCOc2cccc3cccnc23)c(Br)c1	1%	-2%	-7%[59 µM]	5%	9%	75%
CCN1CCCc2cc(CN(CCN3CCOCC3)C(=S)Nc3cccc(OC)c3)ccc21	50µM*	18%	?	14µM*	·	?
Nc1[nH]n(-c2ccccc2)c(=O)c1N=Nc1ccc2c(c1)OCCO2	20µM*	?	10µM*	10µM*	?	45µM*
CCCCCNC(=O)C(=O)C1C(=O)Nc2ccccc21 (stereo not given)	?	4%	·	79µM*	·	51%
CCOC(=O)c1sc(NC(=O)c2cccnc2)c(C#N)c1C	-9%	1%	11µM*	-8%	4%	27%
Cn1c(=O)cc(SCC(=O)NCCc2ccc(Cl)cc2)c2cc(Cl)ccc21	-6%	-2%	2%[59 µM]	-5%	·	21%
Cc1ccsc1/C=N/n1c(-c2ccco2)n[nH]c1=S	7.1µM*	-20%	0.79µM*	-21%[57.1 µM]	-3%	-10%
Cc1nc2sc(C(=O)N(C)Cc3ccccc3)c(NC(=O)c3ccccc3)c2c(C)c1Cl	-10%	-9%	7%[59 µM]	-18%	·	23%
COc1ccc(CC(=O)NC2CC(=O)N(c3ccc4c(c3)OCCO4)C2)cc1 (stereo not given)	-9%	6%	28%[59 µM]	10%	·	32%
